Assay outcomes as filed in PubChem.
TDP1 block = blocks human tyrosyl-DNA phosphodiesterase 1; 0.28% of 350,000 active; Potency, µM (doses to about 130 µM), usual class: inhibitors; recombinant TDP1, AlphaScreen DNA substrate cleavage; also: nearly all actives have a fitted effect of over 40% in size
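Signal: AlphaScreen proximity between streptavidin donor and anti-FITC acceptor beads on intact substrate. Reaction: Tdp1 1 nM, substrate 15 nM final, 5 min RT after 15 min compound preincubation.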
CtBP-E1A blk = CtBP/E1A binding inhibition | AlphaScreen GST-E1A/His-CtBP binding, 1536-well; hits give low values | activity change, % (concentration not given with the values) | 0.49% of 340,000 active; in the data active = activity change below about -65%; inconclusive = mostly about -30% to -63%
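Protein mix (5X: 125 nM each GST-E1A, His-CtBP) was incubated with pinned compound 2 h at 37 deg C in dark, in 50 mM Tris pH 8.0 buffer with 300 mM NaCl. Glutathione donor and nickel acceptor beads followed; AlphaScreen signal read after 1 h.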
IL-1B inflam inh = inhibitors of inflammasome signaling (IL-1 beta secretion); THP-1 LPS/ATP IL-1B secretion, AlphaLISA, 16 h; hits give low values; 4.7% of 360,000 active; activity change, % at 57.5 µM; in the data active = activity change below about -50%; inconclusive = mostly about -30% to -49%
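Secreted IL-1B measured by AlphaLISA bead assay after 16 h compound exposure of THP-1 cells; compounds (final up to 57.5 uM) added 1 h before LPS (250 ng/mL) and ATP (1.25 mM) stimulation; lower signal means less secretion.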
Six1-Eya2 inh = Six1/Eya2 interaction inhibition; AlphaScreen GST-Six1/His-Eya2 binding, biochemical; hits give low values; activity change, % (test concentration not listed); 0.56% of 360,000 active; Q15475+O00167; in the data active = activity change below about -65%; inconclusive = mostly about -30% to -63%
Target sequence (O00167 whole entry, looked up): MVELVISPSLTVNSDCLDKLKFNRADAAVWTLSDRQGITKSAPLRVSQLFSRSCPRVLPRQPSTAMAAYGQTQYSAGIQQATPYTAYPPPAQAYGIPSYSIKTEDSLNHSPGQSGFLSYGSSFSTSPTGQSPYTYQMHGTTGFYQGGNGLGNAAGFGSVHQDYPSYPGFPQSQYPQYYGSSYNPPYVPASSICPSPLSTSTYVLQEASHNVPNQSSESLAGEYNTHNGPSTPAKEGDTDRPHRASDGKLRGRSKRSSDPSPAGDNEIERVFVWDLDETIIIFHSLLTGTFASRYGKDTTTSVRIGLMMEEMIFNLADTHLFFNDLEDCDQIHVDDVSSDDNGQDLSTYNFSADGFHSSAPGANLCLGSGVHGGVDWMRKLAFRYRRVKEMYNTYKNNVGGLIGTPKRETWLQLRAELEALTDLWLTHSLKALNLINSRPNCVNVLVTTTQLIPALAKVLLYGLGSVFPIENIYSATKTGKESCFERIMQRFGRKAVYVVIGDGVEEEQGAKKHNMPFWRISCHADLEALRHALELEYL
Target sequence (Q15475 whole entry, looked up): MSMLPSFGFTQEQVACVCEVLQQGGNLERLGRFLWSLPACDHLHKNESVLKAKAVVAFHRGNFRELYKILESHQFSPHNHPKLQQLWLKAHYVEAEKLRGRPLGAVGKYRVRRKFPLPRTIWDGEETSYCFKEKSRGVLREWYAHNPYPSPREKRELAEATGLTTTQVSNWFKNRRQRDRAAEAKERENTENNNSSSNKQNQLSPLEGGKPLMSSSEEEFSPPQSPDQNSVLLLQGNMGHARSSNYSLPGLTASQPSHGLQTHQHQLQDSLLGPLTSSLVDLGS
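Homogeneous AlphaScreen proximity assay pairing GST-Six1 with His-tagged Eya2 (added as 5X mix: 250 nM and 500 nM) in 50 mM Tris pH 8.0, 300 mM NaCl, 1 mM TCEP. Glutathione donor and nickel acceptor beads; 1 h, 37 °C, dark.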
TDP1 cell CPT = growth inhibition of DT40 Tdp1-/-;hTDP1 cells with camptothecin (screen for TDP1 inhibitors) | chicken DT40 Tdp1-/-;hTDP1 cells + 20 nM CPT, ATP luminescence, 48 h | Potency, µM (highest dose often 46.2 µM), usual class: inhibitors | 12% of 420,000 active | AID 686979; also: nearly all actives have a fitted effect of over 55% in size
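Chicken DT40 Tdp1-/- cells complemented with human TDP1, 400 cells/well, exposed to compounds plus 20 nM camptothecin for at least 48 h at 37 C; viability read as ATP content by CellTiter-Glo luminescence.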
TDP1 cell noCPT = qHTS for Inhibitors of human tyrosyl-DNA phosphodiesterase 1 (TDP1): qHTS in cells in absence of CPT; DT40 Tdp1-/- hTDP1 cells, no CPT, ATP luminescence, 48 h; Potency, µM (top dose mostly 46.2 µM), actives largely listed as inhibitors; 15% of 420,000 active; AID 686978, 2013; also: nearly all actives have a fitted effect of over 55% in size
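No-CPT arm: Tdp1-/-;hTDP1 DT40 cells (400/well) plus compounds, incubated ≥48 hr at 37 °C. Readout CellTiter-Glo luminescence.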
Of the large screens only hits and unclear results are named; the others gave an inactive call; ! = not active in a repeat. Shown are actives, neighbours in structure and some others; about 18% of the full set was active somewhere. Unless noted, calls follow the shape of the dose curve; as a rule, active = well fitted curve in the direction sought with a large enough effect; inconclusive = small, poorly fitted or top-dose-only effect, or another doubt; inactive = no such curve, though single readings can be large; an effect the other way counts as inactive or inconclusive.

O=C(N=Nc1c(O)[nH]c2ccc(Br)cc12)c1cc(-c2cccs2)nc2ccccc12	TDP1 cell CPT 4.61µM, TDP1 cell noCPT 6.51µM
CCn1cc(C(=O)NCc2ccco2)c(=O)c2cc(F)c(N3CCN(C(=O)c4ccco4)CC3)cc21	TDP1 block 40µM, IL-1B inflam inh inconclusive, TDP1 cell CPT 21µM, TDP1 cell noCPT inconclusive
COCCNc1nc(NCc2cnc(C)cn2)c2sccc2n1	none (no result: TDP1 block)
COc1ccc(N2CCN(C(=O)CN(c3cccc(OC)c3)S(=O)(=O)c3ccccc3)CC2)cc1	Six1-Eya2 inh inconclusive, TDP1 cell CPT 21µM, TDP1 cell noCPT 15µM
Cc1ccc(NS(=O)(=O)c2cccc(C(=O)NCCc3c[nH]c4ccccc34)c2)c(C)c1	IL-1B inflam inh -78.0, TDP1 cell CPT inconclusive, TDP1 cell noCPT inconclusive
CN(Cc1ccc(-n2cccn2)cc1)C(=O)c1cnn2c1NC(c1ccco1)CC2C(F)(F)F (configuration not stated)	IL-1B inflam inh -54, TDP1 cell CPT 23µM, TDP1 cell noCPT 16µM
CCC(C)(C)n1nnnc1C(c1ccc(C)cc1)N1CCC(C)CC1 (configuration not stated)	TDP1 cell CPT 13µM, TDP1 cell noCPT inconclusive
O=C(NCc1cccc(C(F)(F)F)c1)c1ccc2sc([C@H]3C[C@H](O)[C@@H](CO)O3)nc2c1	TDP1 cell CPT inconclusive, TDP1 cell noCPT 16.4µM (no result: TDP1 block)
C[C@@H]1CN([C@H](C)CO)C(=O)c2cc(NC(=O)Nc3cccc4ccccc34)ccc2O[C@H]1CN(C)Cc1ccc(C(F)(F)F)cc1	TDP1 cell CPT 10.3µM, TDP1 cell noCPT 8.2µM
Cc1cccc(NC(=O)c2nc[nH]c2C(=O)NCCCNC(=O)c2[nH]cnc2C(=O)Nc2cccc(C)c2)c1	TDP1 cell noCPT inconclusive
CCNC(=S)N1CCCC(C(N)=O)C1 (configuration not stated)	none
COC(=O)/C=c1/s/c(=C(/C#N)C(=O)N2CCCCC2)n(-c2ccccc2)c1=O	TDP1 cell noCPT inconclusive
N#C/C(C(N)=O)=C1/SC(Cc2ccc(F)cc2)C(=O)N1c1ccccc1 (configuration not stated)	none
CCc1ccc(NC(=O)CSc2nc3ccccc3c(=O)n2CCCC(=O)NCCCN2CCOCC2)cc1	IL-1B inflam inh -103, TDP1 cell noCPT inconclusive
CC(=O)Nc1ccc(S(=O)(=O)NCCC(=O)Nc2cccc(Cl)c2)cc1	none
O=[N+]([O-])c1cccc(COc2ccc(CN3CCOCC3)cc2)c1	TDP1 cell CPT inconclusive, TDP1 cell noCPT 16.4µM (no result: TDP1 block)
COc1ccc(-c2cnc(N)nc2-c2ccc(OCc3ccccc3)cc2O)cc1	IL-1B inflam inh inconclusive, TDP1 cell CPT inconclusive, TDP1 cell noCPT inconclusive
COCc1c(C#N)c(NCCc2ccccc2)nc(C)c1[N+](=O)[O-]	TDP1 cell CPT inconclusive, TDP1 cell noCPT inconclusive
O=C1c2ccc(O)c(O)c2C(=O)c2c(O)ccc(O)c21	TDP1 cell CPT 10µM, TDP1 cell noCPT inconclusive (no result: TDP1 block, CtBP-E1A blk, IL-1B inflam inh, Six1-Eya2 inh)
CC(C)C(=O)N1CCN(c2nc(-c3ccccc3)c3c(c2C#N)CCCC3)CC1	IL-1B inflam inh -57, TDP1 cell CPT inconclusive, TDP1 cell noCPT inconclusive
Cc1nc(C(=O)N2CCc3c([nH]c4ccccc34)C2c2cc(F)ccc2F)cs1 (configuration not stated)	none
COc1ccc(OC)c(CCNC(=O)c2ccc(CS(=O)Cc3cccc(Cl)c3)o2)c1 (configuration not stated)	TDP1 cell CPT 23µM, TDP1 cell noCPT 21µM
COc1ccc(Nc2nc(C)c(C(C)=O)s2)cc1	TDP1 cell noCPT inconclusive (no result: TDP1 block)
N#C[C@H]1C(O)C(O)c2ccccc2N1C(=O)c1ccccc1 (some centres not stated)	none (no result: TDP1 block)
O=C(/C=C/c1ccc(F)cc1)c1ccc(N2CCOCC2)cc1	IL-1B inflam inh -59, TDP1 cell CPT 21µM, TDP1 cell noCPT inconclusive
Nc1c(C(=O)c2ccc(Cl)cc2)sc2c1c(=O)[nH]c(=O)n2-c1ccccc1	none
CCOC(=O)c1cc2c(ccn2-c2ccc(F)cc2)n1CC(=O)N(CC)CC	IL-1B inflam inh inconclusive, TDP1 cell CPT inconclusive, TDP1 cell noCPT 23µM (no result: CtBP-E1A blk)
Cc1cccc(Oc2ccc(NS(=O)(=O)c3ccc(C)c(C(=O)O)c3)cc2)c1	none
O=C(O)c1cc2n(n1)C(C(F)(F)F)CC(c1ccco1)N2 (configuration not stated)	none
c1ccc2c(Nc3nc(N4CCOCC4)c4ccccc4n3)cccc2c1	IL-1B inflam inh -109, TDP1 cell CPT 13µM, TDP1 cell noCPT 23µM
Cc1ccc(S(=O)(=O)n2cccc2/C=C/[N+](=O)[O-])cc1	IL-1B inflam inh inconclusive, Six1-Eya2 inh inconclusive, TDP1 cell CPT 2.9µM, TDP1 cell noCPT 2.9µM (no result: TDP1 block)
O=C(NCCCN1CCOCC1)c1ccc2c(c1)N(Cc1c(F)cccc1Cl)C(=O)c1ccccc1S2	IL-1B inflam inh -52.3, TDP1 cell CPT inconclusive, TDP1 cell noCPT inconclusive (no result: CtBP-E1A blk)
CCOC(=O)C(C)Oc1cccc2c(=O)n(CC(=O)Nc3ccc4c(c3)OCCO4)ccc12 (configuration not stated)	none
O=c1[nH]c2cc([N+](=O)[O-])ccc2c2ccccc12	none (no result: TDP1 block)
Cc1ccc(C)c(NS(=O)(=O)c2cc(C(=O)NCc3ccco3)ccc2C)c1	IL-1B inflam inh inconclusive
O=C(Nc1ccccn1)c1ccc(=O)[nH]n1	none
CCC(C)(C(=O)NC1CCCCC1)N(Cc1ccco1)C(=O)c1ccc2c(c1)OCO2 (configuration not stated)	TDP1 cell CPT 12µM, TDP1 cell noCPT 8.2µM
CCC1=Nc2cc(C(=O)NCC3CCCO3)ccc2Sc2ccc(Cl)cc21 (configuration not stated)	TDP1 cell CPT 3.7µM, TDP1 cell noCPT 4.1µM (no result: TDP1 block)
COc1ccc(-n2c(/C=C/c3c(C)[nH]c4ccccc34)nc3ccccc3c2=O)cc1	TDP1 cell CPT inconclusive, TDP1 cell noCPT inconclusive (no result: CtBP-E1A blk, IL-1B inflam inh, Six1-Eya2 inh)
O=C(NCC1CCCO1)c1ccc(NC(=O)c2cccc(Cl)c2)cc1 (configuration not stated)	none (no result: TDP1 block, CtBP-E1A blk)
CCCC(=O)N1CCc2cc(OC)c(OC)cc2C1COc1ccccc1OC (configuration not stated)	TDP1 cell CPT inconclusive, TDP1 cell noCPT 18µM!
CCc1ccccc1NC(=S)N(CCCN1CCOCC1)Cc1ccccn1	none
O=C(c1ccco1)N1CCCC(N2CCN(c3cccc(C(F)(F)F)c3)CC2)C1 (configuration not stated)	CtBP-E1A blk inconclusive, IL-1B inflam inh inconclusive, TDP1 cell CPT 16µM, TDP1 cell noCPT 21µM
